# In PubChem BioAssay (NCATS):
# Records with an inconclusive call do not appear. Entries that show only a call come without a potency. Active and inactive are the calls of the source. Calls come from the whole dose curve; as a rule, active = well fitted curve in the direction sought with a large enough effect; inconclusive = small, poorly fitted or top-dose-only effect, or another doubt; inactive = no such curve, though single readings can be large; an effect the other way counts as inactive or inconclusive.
# Legend:
# [1] = biological target: Calcium and integrin-binding protein 1 (Homo sapiens) (UniProt Q99828); assay: Validation qHTS for Identification of Calcium Integrin Binding protein 1 (CIB1) Competitor (AID 1508618); details: CIB1-GST / FITC-alphaIIb peptide fluorescence polarization; series mostly up to 114 µM
# Sequence of Calcium and integrin-binding protein 1 (Homo sapiens) (Q99828 whole entry, looked up): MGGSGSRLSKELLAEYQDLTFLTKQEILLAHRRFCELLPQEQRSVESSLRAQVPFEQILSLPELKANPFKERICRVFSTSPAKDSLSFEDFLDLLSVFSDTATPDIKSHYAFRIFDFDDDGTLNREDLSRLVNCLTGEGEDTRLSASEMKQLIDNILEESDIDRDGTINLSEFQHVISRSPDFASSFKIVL
# In short: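 CIB1-GST (1 uM final) in 5 mM HEPES pH 7.4, 125 mM NaCl, 5 mM CaCl2, 0.01% Tween20 was preincubated 15 min at room temperature with compound (up to 114 uM), then FITC-alphaIIb peptide (100 nM) added for 15 min; fluorescence polarization read.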
# [2] = biological target: Single-stranded DNA cytosine deaminase (Homo sapiens) (UniProt Q9GZX7); assay: Validation qHTS assay for inhibitors of Activation Induced Cytidine Deaminase (AID): AID signal (AID 1347429); details: Recombinant AID, FRET ssDNA deamination with UDG, fluorescence; series mostly up to 115 µM
# Sequence of Single-stranded DNA cytosine deaminase (Homo sapiens) (Q9GZX7 whole entry, looked up): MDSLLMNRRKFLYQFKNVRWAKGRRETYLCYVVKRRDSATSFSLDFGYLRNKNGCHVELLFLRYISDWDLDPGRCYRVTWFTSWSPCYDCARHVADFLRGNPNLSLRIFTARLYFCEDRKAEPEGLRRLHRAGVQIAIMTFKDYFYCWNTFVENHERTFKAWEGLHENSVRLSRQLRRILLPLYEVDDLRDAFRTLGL
# In short: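 Fluorescence at 540 nm excitation and 590 nm emission reports ssDNA cytosine deamination by AID, with UDG in the same well. Compound-treated reactions ran 4 hr at room temperature with DJC20/DJC23 substrate, followed by 30 min NaOH treatment.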
# [3] = Primary qHTS for inhibitors of La Crosse Virus (LACV) - induced cell death in SH-SY5Y cells (AID 1508616); details: SH-SY5Y LACV cytopathicity rescue, ATP luminescence, 6 d; series mostly up to 9.63 µM;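 note: top concentration of the series differs between compounds; higher means more rescue of cells from virus-induced death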
# In short: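 Protection against LACV-induced cell death is scored in SH-SY5Y cells exposed to compounds and virus (0.01 MOI) for 6 days. Data normalized to virus-infected DMSO wells and virus-free DMSO wells.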
# [4] = biological target: Calcium and integrin-binding protein 1 (Homo sapiens) (UniProt Q99828); assay: Primary qHTS for Identification of Calcium Integrin Binding Protein 1 (CIB1) Competitor (AID 1508620); details: CIB1-GST / FITC-alphaIIb peptide fluorescence polarization; series mostly up to 114 µM;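 note: GST tagged CIB1 binding a fluorescein labelled alphaIIb integrin peptide tracer; top concentration of the series differs between compounds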
# In short: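 Fluorescence polarization competition: CIB1-GST (1 uM final) preincubated with compound 15 min at room temperature, then FITC-labeled alphaIIb peptide (100 nM final) added for another 15 min. Polarization read at Ex 480/Em 540.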
compound,measurement,setting,value
Nc1ccn([C@H]2O[C@H](CO)[C@@H](O)C2(F)F)c(=O)n1,outcome,[1],inactive
O=C(O)[C@@H]1C[C@H](C(=O)O)N1,Potency,[2],inactive
same,Potency,[3],inactive
CC[C@H]1OC(=O)[C@H](C)C(O[C@H]2C[C@@](C)(OC)[C@@H](O)[C@H](C)O2)[C@H](C)[C@@H](OC2O[C@H](C)C[C@H](N(C)C)[C@H]2O)[C@](C)(O)C[C@@H](C)CN(C)[C@H](C)[C@@H](O)[C@]1(C)O (some centres not stated),outcome,[1],inactive
CC1CN(S(=O)(=O)c2cccc3cnccc23)CCN1 (configuration not stated),Potency,[2],inactive
same,Potency,[3],inactive
same,outcome,[1],inactive
CN1[C@@H]2CC[C@H]1CC(OC(c1ccccc1)c1ccccc1)C2 (some centres not stated),Potency,[4],inactive
C[C@H](O)[C@H](O)[C@H]1CNc2nc(N)[nH]c(=O)c2N1,Potency,[4],inactive
CNCC[C@H](Oc1ccc(C(F)(F)F)cc1)c1ccccc1,Potency,[3],inactive
CC1(C)S[C@@H]2[C@H](NC(=O)[C@H](NC(=O)N3CCN(S(C)(=O)=O)C3=O)c3ccccc3)C(=O)N2[C@H]1C(=O)O,Potency,[4],inactive
CC(C)NCC(O)COc1cccc2ccccc12 (configuration not stated),Potency,[3],inactive
same,outcome,[1],inactive
CN(C)c1nc2c(Br)c(Br)c(Br)c(Br)c2[nH]1,Potency,[2],inactive
same,Potency,[3],inactive
CC(=O)O[C@H]1C[C@@]2(C)[C@@H](C[C@@H](O)[C@H]3[C@@]4(C)CC[C@@H](O)[C@@H](C)[C@@H]4CC[C@@]32C)/C1=C(\CCC=C(C)C)C(=O)O,Potency,[4],inactive
COC(=O)[C@H]1[C@H]2C[C@@H]3c4[nH]c5cc(OC)ccc5c4CCN3C[C@H]2C[C@@H](OC(=O)/C=C/c2cc(OC)c(OC)c(OC)c2)[C@@H]1OC,Potency,[4],inactive
